In PubChem BioAssay (EPA / NIEHS):
Active and inactive are the calls of the source. Rule for the calls: active = hit-call score of the fitted dose curve at least 0.9, where 1 is the maximum; inactive = score below 0.9.

These compounds were tested against Heat shock factor protein 1 (Homo sapiens) (UniProt Q00613) (assay: ATG_HSE_CIS: Attagene CIS-FACTORIAL HepG2 Assay for human Heat Shock Transcription Factor 1 (HSE) (AID 2282953)). Details: HepG2 HSE cis-reporter, Attagene RNA transcription; actives raise or lower the signal.
Heat shock factor protein 1 (Homo sapiens), sequence (Q00613 whole entry, looked up): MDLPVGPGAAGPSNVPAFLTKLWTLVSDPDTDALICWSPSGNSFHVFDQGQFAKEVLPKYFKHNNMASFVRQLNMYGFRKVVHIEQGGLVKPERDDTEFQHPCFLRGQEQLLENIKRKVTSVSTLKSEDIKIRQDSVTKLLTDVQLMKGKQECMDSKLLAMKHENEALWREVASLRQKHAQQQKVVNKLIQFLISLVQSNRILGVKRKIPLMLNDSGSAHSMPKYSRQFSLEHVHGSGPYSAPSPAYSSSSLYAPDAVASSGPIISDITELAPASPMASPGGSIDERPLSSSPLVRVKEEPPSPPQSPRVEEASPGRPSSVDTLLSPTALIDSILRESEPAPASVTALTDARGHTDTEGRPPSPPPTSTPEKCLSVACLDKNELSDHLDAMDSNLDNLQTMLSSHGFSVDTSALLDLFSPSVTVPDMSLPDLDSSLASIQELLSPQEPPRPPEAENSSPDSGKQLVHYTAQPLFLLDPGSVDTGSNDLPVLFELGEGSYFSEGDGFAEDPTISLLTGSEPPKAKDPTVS
Experimental: ATG_CIS is a cell-based, multiplexed-readout assay that uses HepG2, a human liver cell line, with measurements taken at 24 hours after chemical dosing in a 24-well plate.ATG_HSE_CIS is one of 52 assay component(s) measured or calculated from the ATG_CIS assay. It is designed to make measurements of mRNA induction, a form of inducible reporter, as detected with fluorescence intensity signals by Reverse transcription polymerase chain reaction (RT-PCR) and Capillary electrophoresis technology.Data from the assay component ATG_HSE_CIS was analyzed into 1 assay endpoint. This assay endpoint, ATG_HSE_CIS, was analyzed with bidirectional fitting relative to DMSO as the negative control and baseline of activity. Using a type of inducible reporter, measures of mRNA for gain or loss-of-signal activity can be used to understand the reporter gene at the transcription factor-level as they relate to the gene HSF1. Furthermore, this assay endpoint can be referred to as a primary readout, because this assay has produced multiple assay endpoints where this one serves a reporter gene function. To generalize the intended target to other relatable targets, this assay endpoint is annotated to the dna binding intended target family, where the subfamily is heat shock protein.
Human liver HepG2 cells are transiently transfected with multiple reporter transcription units (MRTUs) in 6-well plates using FuGene 6 reagent (Roche; 3 ml FuGene/1 mg DNA). The MRTU constructs are regulated by a cis-regulating element (promoter). […] A major difference between the CIS and TRANS system is that in CIS activities of endogenous TFs are measured, whereas the TRANS assay evaluates changes in activities of exogenous, chimeric NR-Gal4 proteins. […] At the end of 24 hour incubation, total RNA was isolated using TriZol reagent (Invitrogen). The isolated RNA is then reverse-transcribed using oligo(dT) primer and Mo-MLV reverse transcriptase (Invitrogen) with DNAse I (Ambion) treatment for 30 min. The one-tenth of the produced cDNA was amplified by PCR using Taq DNA polymerase (Invitrogen) and two reporter sequence-specific primers. The PCR products were fluorescently labeled by primer extension with 6-arboxyfluorescein (6-FAM) 5'-labeled reporter sequence-specific primer (2 min at 95 C, 20 s at 68 C and 10 min at 72 C) and these products were digested with 5U of HpaI (New England Biolabs) for 2h at 37 C. The fragments were purified using Qiaquick PCR columns (Qiagen), analyzed on an ABI 3130xL genetic analyzer (Applied Biosystems) with peak positions identified by using a set of X-rhodamine (ROX)-labeled MapMarker1000 molecular weight standards (BioVentures). The raw capillary electrophoresis data was processed using Attagraph software (Attagene).

Row | Structure (SMILES) | outcome | AC50
1 | COC(F)(C(F)F)C(F)(F)F (stereo not given) | inactive | –
2 | CC(=O)c1ccccc1N | inactive | –
3 | CC(=O)C=O | inactive | –
4 | NC(=O)C(F)(F)C(F)(F)C(F)(F)C(F)F | inactive | –
5 | Cc1cccc(C)n1 | inactive | –
6 | NCC(F)(F)C(F)(F)C(F)(F)C(F)(F)C(F)(F)C(F)(F)F | inactive | –
7 | CC(C)C(=O)OCc1ccccc1 | inactive | –
8 | COCCOCCC[Si](C)(O[Si](C)(C)C)O[Si](C)(C)C | – | 20.3 µM (active)
9 | CN(N=O)C(=O)N[C@@H]1[C@@H](O)[C@H](O)[C@@H](CO)O[C@@H]1O | inactive | –
10 | NC(O)(C(F)(F)F)C(F)(F)F | inactive | –
11 | CN(C(=O)C(F)(F)C(F)(F)C(F)(F)F)[Si](C)(C)C | inactive | –
12 | CO[Si](C)(CCC(F)(F)C(F)(F)C(F)(F)C(F)(F)C(F)(F)C(F)(F)F)OC | inactive | –
13 | OC(O)C(F)(F)C(F)(F)F | inactive | –
14 | OCCCCC(F)(F)C(F)(F)C(F)(F)C(F)(F)F | inactive | –
15 | C[Si](Cl)(Cl)CCC(F)(F)C(F)(F)C(F)(F)C(F)(F)C(F)(F)C(F)(F)F | inactive | –
16 | O=C1OC(=O)c2ccc3c4c(ccc1c24)C(=O)OC3=O | inactive | –
17 | O=S(=O)(O)CCC(F)(F)C(F)(F)C(F)(F)C(F)(F)F | inactive | –
18 | CCOC(C=C(C)CCC=C(C)C)OCC | inactive | –
19 | CCC/C=C/CO | inactive | –
20 | NS(=O)(=O)C(F)(F)C(F)(F)C(F)(F)C(F)(F)C(F)(F)C(F)(F)F | inactive | –

Row | Structure (SMILES) | outcome | AC50
21 | CC(C)CC=C(C=O)c1ccccc1 | inactive | –
22 | O=C(O)C(F)(F)C(F)(F)C(F)(F)OC(F)(C(F)(F)F)C(F)(F)F | inactive | –
23 | OCCCC(F)(F)C(F)(F)C(F)(F)C(F)(F)C(F)(F)C(F)(F)C(F)(F)C(F)(F)F | inactive | –
24 | C=CC(=O)OCCC(F)(F)C(F)(F)C(F)(F)C(F)(F)F | inactive | –
25 | Brc1nc2ccccc2s1 | – | 89.7 µM (active)
26 | O=C(Cl)c1ccc(Cl)cc1Cl | – | 163 µM (active)
27 | CC(C)(C)C(=O)C1C(=O)c2ccccc2C1=O | inactive | –
28 | Oc1ccc2c(c1)CCC2 | inactive | –
29 | O=C(O)C(F)(F)C(F)(F)C(F)(F)OC(F)(F)F | inactive | –
30 | CCN=C1C=CC(=C(c2ccc(N(CC)CC)cc2)c2ccc(N(CC)CC)cc2)c2ccccc21 | – | 1.01 µM (active)
31 | O=C(O)CCC(F)(F)C(F)(F)C(F)(F)C(F)(F)C(F)(F)C(F)(F)C(F)(F)F | inactive | –
32 | O=C1C=CC(=O)N1c1ccc(Cc2ccc(N3C(=O)C=CC3=O)cc2)cc1 | – | 55.2 µM (active)
33 | O=C(O)C(F)(F)OC(F)(F)C(F)(F)OC(F)(F)C(F)(F)OC(F)(F)F | – | 104 µM (active)
34 | O=C1C=CC(=O)N1c1ccccc1 | inactive | –
35 | F[Si-2](F)(F)(F)(F)F | inactive | –
36 | Cc1ccc2c(c1)OCC(=O)CO2 | inactive | –
37 | CCc1ccc(C)nc1 | inactive | –
38 | c1ccc(C[P+](c2ccccc2)(c2ccccc2)c2ccccc2)cc1 | inactive | –
39 | OCC(F)(F)C(F)(F)C(F)(F)C(F)(F)C(F)(F)C(F)(F)C(F)(F)C(F)(F)CO | inactive | –
40 | CC(C)(C)c1cc(Cc2cc(C(C)(C)C)c(O)c(C(C)(C)C)c2)cc(C(C)(C)C)c1O | inactive | –
